NPC1 promoter act – qHTS Assay for NPC1 Promoter Activators | Huh7 NPC1 promoter luciferase reporter, 24 h | Potency, µM (titrated, usually from 9.22 µM), inactives show at the highest dose activation, usual class: activators | 2.4% of 320,000 active | AID 485313, 2010; also: % of control where 0% means no effect; nearly all actives have a fitted effect of over 60% in size
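Quantitative HTS used a cell-based reporter: Huh7 cells stably bearing the NPC1 promoter upstream of luciferase were treated with compounds for 24 h, and promoter activation was read as luminescence.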
FLuc counter – qHTS profiling assay for firefly luciferase inhibitor/activator using purifed enzyme and Km concentrations of substrates (counterscreen for miR-21 project) | purified FLuc, Km substrates, luminescence inhibition | Potency, µM (highest dose often 57.5 µM), for inactives: top-dose activity change, negative = inhibition, actives largely listed as inhibitors | 6.9% of 360,000 active | AID 588342, 2011 | Luciferin 4-monooxygenase (Photinus pyralis), P08659;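 also: plate controls were vehicle for no effect and reference inhibitor for full effect; nearly all actives have a fitted effect of over 55% in size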
Target sequence (P08659 whole entry, looked up): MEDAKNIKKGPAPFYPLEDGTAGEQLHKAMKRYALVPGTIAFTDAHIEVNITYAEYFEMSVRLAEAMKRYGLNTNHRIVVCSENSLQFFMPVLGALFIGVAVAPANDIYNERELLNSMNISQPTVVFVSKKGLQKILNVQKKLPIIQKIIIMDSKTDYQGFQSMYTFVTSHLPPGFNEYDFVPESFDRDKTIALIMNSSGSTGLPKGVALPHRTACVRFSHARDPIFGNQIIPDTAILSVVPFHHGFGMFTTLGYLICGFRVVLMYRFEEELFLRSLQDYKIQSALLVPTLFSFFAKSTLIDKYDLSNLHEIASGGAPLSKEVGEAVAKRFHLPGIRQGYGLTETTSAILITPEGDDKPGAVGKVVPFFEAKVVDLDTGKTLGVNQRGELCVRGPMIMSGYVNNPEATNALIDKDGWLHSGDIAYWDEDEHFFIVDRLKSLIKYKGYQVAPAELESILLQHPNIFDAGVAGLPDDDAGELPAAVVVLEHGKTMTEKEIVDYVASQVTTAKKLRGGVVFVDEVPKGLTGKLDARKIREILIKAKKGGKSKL
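Biochemical qHTS of compounds, final roughly 60 µM downward over six points, against 10 nM purified firefly luciferase using Km concentrations of substrates (10 uM D-luciferin, 10 uM ATP) in Tris acetate pH 7.5 buffer; luminescence output.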
SMN2 splice enh – qHTS Assay for Enhancers of SMN2 Splice Variant Expression; HEK293 SMN2-luciferase splicing reporter, luminescence, 30-36 h; Potency, µM (doses to about 46.1 µM), without a hit: at the top dose activity change, positive = activation, hits mostly activators; 2.8% of 210,000 active; also: % of control where 0% means no effect; nearly all actives have a fitted effect of over 55% in size
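HEK293 cells carry an SMN2 minigene-luciferase reporter in which exon 7 inclusion puts luciferase in frame. Cells were seeded at 2000 cells/well, attached for 10-12 hours, then exposed to compounds for 30-36 hours at 37C before ONE-Glo luminescence.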
ELG1 genotoxic – qHTS screen for small molecules that induce genotoxicity in human embryonic kidney (HEK293T) cells expressing luciferase-tagged ELG1 | 1.3% of 330,000 active | AID 504466, 2011 | Potency, µM (top dose mostly 46 µM), for the others: at the top dose activity change, positive = activation, usual class: activators | HEK293T ELG1-luciferase reporter, luminescence, 16 h; also: % of control where 0% means no effect; nearly all actives have a fitted effect of over 60% in size
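Screening used a luciferase reporter fused to human ELG1 in HEK293T cells. Luminescence was read on a CCD plate imager after 16 hr exposure and 30 min ONE-Glo incubation.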
KinaseGlo FLuc – Counterscreen for Luciferase (Kinase-Glo TM) Inhibition. 0.28% of 200,000 active. Potency, µM (top dose mostly 38.3 µM), without a hit: at the top dose activity change, negative = inhibition, most hits filed as inhibitors. Kinase-Glo luciferase, ATP luminescence, 8 min. Luciferin 4-monooxygenase (Photuris pensylvanica), Q27757; also: % is scaled to controls: 0 for no effect and ±100 for the full control effect; nearly all actives have a fitted effect of over 60% in size
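Compounds were added to a substrate mix at pH 7.2 (50 mM imidazole, 10 uM ATP, within the enzyme's linear range), followed by Kinase-Glo detection reagent; luminescence was measured after 8 minutes at ambient temperature.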
Rab9 prom act – qHTS Assay for Rab9 Promoter Activators | Huh7 Rab9 promoter-luciferase reporter, luminescence, 24 h | 2.8% of 320,000 active | Potency, µM (top dose mostly 9.22 µM), for inactives: at the highest dose activation, negative = inhibition, actives largely listed as activators; also: % of control where 0% means no effect; nearly all actives have a fitted effect of over 60% in size
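Luciferase signal after 10 min detection reagent at ambient indicates Rab9 promoter upregulation; stably transfected Huh7 cells were treated 24 h with compound in DMSO at 37 °C, 5% CO2.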
* = called active by the depositor. In the library only some 7.5% were active in any assay of this set; here they are far more common. Calls follow the shape of the dose curve; as a rule, active = well fitted curve in the direction sought with a large enough effect; inconclusive = small, poorly fitted or top-dose-only effect, or another doubt; inactive = no such curve, though single readings can be large; an effect the other way counts as inactive or inconclusive. Potency is read from the fitted curve at half-maximal effect.

For COc1ccc(-c2cc(C(=O)N3CCCCCC3)no2)cc1 the results were NPC1 promoter act 0.398µM*, FLuc counter 1.9µM*, ELG1 genotoxic 4.61µM* and Rab9 prom act 0.447µM*.
For O=C(OCCCCOC(=O)c1ccccc1)c1ccccc1 the results were NPC1 promoter act -6.8%, FLuc counter -0.5%, ELG1 genotoxic -2.2% and Rab9 prom act -6.1%.
Screening NC(=O)CN(N=Nc1cccc([N+](=O)[O-])c1)c1cccc([N+](=O)[O-])c1 returned NPC1 promoter act -9.3%, FLuc counter -1.2%, SMN2 splice enh -29.3%, ELG1 genotoxic -4.0%, KinaseGlo FLuc 2.0% and Rab9 prom act 3.5%.
`O=C1NC(c2cccs2)Nc2sc3c(c21)CCCC3` (stereo not drawn) gave NPC1 promoter act 2.82µM*, FLuc counter 6.75µM*, SMN2 splice enh inconclusive, ELG1 genotoxic 8.4%, KinaseGlo FLuc -7.8% and Rab9 prom act 3.55µM*.
For CC(=O)Cc1nsc(NC(=O)c2ccc(-c3cc(Cl)ccc3Cl)o2)n1 the results were NPC1 promoter act -10.9%, FLuc counter 13.5µM*, SMN2 splice enh -13.8%, ELG1 genotoxic -6.2%, KinaseGlo FLuc 0.3% and Rab9 prom act -1.0%.
Screening COc1cc(/C=C2\SC(N)=NC2=O)ccc1O returned NPC1 promoter act 1.5%, FLuc counter inconclusive, ELG1 genotoxic -22.3% and Rab9 prom act -3.9%.
Screening COc1cccc(CNC(=O)CCc2nnc3n(C)c(=O)c4sccc4n23)c1 returned FLuc counter 2.7% and SMN2 splice enh -11.3%.
`O=[N+]([O-])c1nn(-c2ccc3c(c2)OCCO3)n(O)c1=Nc1ccc(Cl)cc1` gave NPC1 promoter act -5.1%, FLuc counter inconclusive, SMN2 splice enh -60.1%, ELG1 genotoxic 1.1%, KinaseGlo FLuc -4.0% and Rab9 prom act -7.6%.
For CCCCOc1ccc(C(=O)N=c2sccn2C)cc1OC the results were NPC1 promoter act 3.55µM*, FLuc counter 12µM*, ELG1 genotoxic inconclusive and Rab9 prom act 2.82µM*.
For Cc1ccc(CN2CCc3nc(N4CCN(c5ccccc5F)CC4)ncc3C2)s1 the results were FLuc counter -6.2%.
For CC1(C)CN=C(N(Cc2ccccc2)C(=O)Nc2ccccc2)S1 the results were NPC1 promoter act inconclusive, FLuc counter 15.1µM*, SMN2 splice enh -13.8%, ELG1 genotoxic inconclusive, KinaseGlo FLuc -8.5% and Rab9 prom act inconclusive.
CC(C)(C)C1CCc2c(sc(NC(=O)c3ccncc3)c2C(N)=O)C1 (stereo not drawn) was read as NPC1 promoter act 18.3%, FLuc counter 2.69µM*, SMN2 splice enh 3.2%, ELG1 genotoxic -7.0%, KinaseGlo FLuc 2.1% and Rab9 prom act 17.4%.
Nn1c(SCc2ccccc2F)nnc1-c1cccnc1 was read as NPC1 promoter act inconclusive, FLuc counter inconclusive, ELG1 genotoxic inconclusive and Rab9 prom act 2.24µM*.
Screening COc1cccc(C2C(C(=O)Nc3ccccc3)=C(C)Nc3nc(-c4ccccc4)nn32)c1 (stereo not drawn) returned FLuc counter -7.6% and SMN2 splice enh 4.4%.
CC(=O)Nc1ccc(Nc2ncnc3c2cnn3-c2cccc(C)c2)cc1 was read as NPC1 promoter act 2.82µM*, FLuc counter -15.4%, SMN2 splice enh inconclusive, ELG1 genotoxic 10.3%, KinaseGlo FLuc -0.1% and Rab9 prom act 3.16µM*.
`Clc1cccc(Cl)c1C1=NOC(c2nnc(-c3ccccc3)o2)C1` (stereo not drawn) gave NPC1 promoter act 29.9%, FLuc counter 19µM*, ELG1 genotoxic 16.4% and Rab9 prom act inconclusive.
For Cc1ccc(C(O)c2nc3ccccc3n2C(C)C)cc1 (stereo not drawn) the results were NPC1 promoter act -2.2%, FLuc counter -3.1%, SMN2 splice enh -7.2%, ELG1 genotoxic -1.1%, KinaseGlo FLuc 4.6% and Rab9 prom act -2.9%.
For COc1ccc(C(CNC(=O)CN2C(=O)NC3(CCCC3)C2=O)N(C)C)cc1 (stereo not drawn) the results were NPC1 promoter act 0.9%, FLuc counter -9.6%, ELG1 genotoxic 12.5% and Rab9 prom act 6.1%.
`CN(C)c1cccc(-c2nnc(SCCCC#N)o2)c1` gave NPC1 promoter act 3.16µM*, FLuc counter 6.75µM*, SMN2 splice enh 11.2µM*, ELG1 genotoxic inconclusive, KinaseGlo FLuc -1.0% and Rab9 prom act 2.24µM*.
Cc1cccc(-c2nnc(SCc3cc(=O)c4cccc(Cl)c4[nH]3)n2C)c1 was read as FLuc counter -15.2%.
`COc1cc2ncc3c(-c4ccccc4)nn(CC(=O)NC4CCCCC4)c3c2cc1OC` gave FLuc counter -4.8%.
`O=C(O)COc1ccccc1/C=N/NC(=O)COc1ccc(-c2ccccc2)cc1` gave NPC1 promoter act -2.7%, FLuc counter 4.78µM*, ELG1 genotoxic -2.9% and Rab9 prom act -5.1%.
`O=S(=O)(Nc1cccc2ccccc12)c1ccccc1` gave NPC1 promoter act 4.6%, FLuc counter -5.6%, ELG1 genotoxic 2.2% and Rab9 prom act 7.7%.
For COc1cc(OC)cc(C(=O)Nc2cccc(-c3cn4cccnc4n3)c2)c1 the results were FLuc counter -16.8%.
CCOC(=O)c1nnc2c(-c3ccc(Cl)cc3)c(C)nn2c1C was read as FLuc counter -18.6% and SMN2 splice enh 3.4%.
Screening COC(=O)c1c(N)sc(Cc2ccccc2)c1C returned NPC1 promoter act -2.4%, FLuc counter -6.3%, ELG1 genotoxic 0.4%, KinaseGlo FLuc -0.3% and Rab9 prom act 0.7%.
